Inconclusive results are not listed. A number with no mark means an inactive call. Calls follow the shape of the dose curve; as a rule, active = well fitted activation curve with a large enough effect; inconclusive = small, poorly fitted or top-dose-only effect; inactive = no such curve, though single readings can be large or run the other way.
assay: qHTS assay for re-activators of p53 using a Luc reporter: Hit Validation with no p53 Expressed; details: p53-null cells, luciferase reporter counter-screen; series mostly up to 46.1 µM; activity change, positive = activation: at the top concentration; also: 0% is about no effect
Outline: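 Counter-screen of primary hits in a cell line not transfected with p53, in Opti-MEM with 10% FBS; compounds at several concentrations (10 mM stock, 1:5; top 46.1 µM in well), 24 h at 37 deg C, 5% CO2. Luminescence read after 10 min with Amplite reagent.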

Row | Structure (SMILES) | activity change, positive = activation
1 | O=C(COC(=O)c1cn(-c2ccccc2)nc1-c1ccc(F)cc1)Nc1ncc(Cl)cc1Cl | 13.6%
2 | O=[N+]([O-])c1ccc(/C=N/NC(=S)Nc2ccccc2F)o1 | -5.46%
3 | Cc1c(C(=O)N2CCc3ccccc32)oc2c1C(=O)CC(C)(C)C2 | 22.4%
4 | CN(C)CCCn1c(SCC(=O)Nc2nccs2)nnc1-c1ccncc1 | -9.64%
5 | Cc1noc(C)c1COc1ccc(C(=O)NCCOc2ccccc2)cc1 | 10.3%
6 | CCCN1CCC(=NNC(=O)CSc2cc(C)c(Br)cc2C)CC1 | -19.9%
7 | CNc1ccc(/C=C/C(=O)c2ccc(C)cc2)cc1[N+](=O)[O-] | 4.5%
8 | CCC(=O)Nc1ccc2oc(-c3cccc(C)c3)nc2c1 | -15.7%
9 | CC(C)(C)NC(=O)C(c1ccc(Cl)cc1)N(CCO)C(=O)c1snc(C(N)=O)c1N (centres undefined) | -9.98%
10 | CCCCCNC(=O)N[C@H](C(=O)O)C(C)C | 56.2%
11 | Cc1cc(/C=C2/C(=O)NN(c3ccccc3)C2=O)c(C)n1-c1cccc(O)c1 | -18.1%
12 | O=C(CNc1ccccc1)N/N=C/c1c[nH]c2ccccc12 | -48.1%
13 | CN(C)CCN(CC1CCCN(Cc2ccccc2F)C1)C(=O)c1ccc(F)cc1 (centres undefined) | 17.2%
14 | O=C(N/N=C\c1cc(Cl)ccc1O)c1ccc(S(=O)(=O)N2CCCCC2)cc1 | -22.2%
15 | CCOc1ccc2c(c1)C(=NNC(=O)c1ccncc1)c1cc(OCC)ccc1-2 | -13%
16 | O=C(Nc1nnc(-c2cccs2)o1)c1cccc(C(F)(F)F)c1 | -41.9%
17 | Cc1ccc(C)c(/C=C/C(=O)c2ccccc(=O)c2O)c1 | 7.8%
18 | Cc1cccc(C)c1Nc1c(-c2ccccn2)nc2ccccn12 | -50%
19 | Clc1ccc(C2=NNC(=NCC3CCCO3)SC2)cc1 (centres undefined) | -17%
20 | Cc1ccc(/C=N/NC(=O)c2cccs2)s1 | 33.2%

Row | Structure (SMILES) | activity change, positive = activation
21 | CC(C)(C)c1cc(-n2ccnc2)n2ncc(-c3ccc(Cl)cc3)c2n1 | 27.1%
22 | Nc1c(C(=O)c2ccc(Br)cc2)oc2ccccc12 | 43.6%
23 | COc1cc(C2=NOC(C(=O)NCc3ccc(F)cc3)C2)cc(OC)c1OC (centres undefined) | -22.3%
24 | O=C(CC(=O)c1ccccc1O)c1cccc(F)c1 | -34%
25 | COC(=O)c1nn(-c2ccc(-c3ccccc3)cc2)cc1O | 13.6%
26 | COCCCN=C(c1ccco1)n1c(=S)nc(-c2ccco2)n(CCCOC)c1=S | 6.18%
27 | COc1cccc(NC(=O)c2ocnc2C)c1 | -8.41%
28 | CCOc1cc(S(=O)(=O)NC2CCCCCC2)ccc1F | 35.2%
29 | Cc1cc(C)nc(CC(N)=O)n1 | 10.8%
30 | CC(=O)NC(=S)Nc1ccc(NC(=O)c2cccs2)cc1 | -1.12%
31 | Cc1c(/C(O)=C2/C(=O)C(=O)N(CCN3CCOCC3)C2c2cccs2)cnn1-c1ccccc1 (centres undefined) | 16.8%
32 | COc1cc(C(C)=O)ccc1Oc1ncnc2c1cnn2-c1ccc(F)cc1 | 12.1%
33 | C/C(=C\COc1ccc2ccc(=O)oc2c1)CC[C@@H](O)C(C)(C)O | -28.7%
34 | CC(C)(C)NC(=O)CSC(=Nc1ccccc1F)NC#N | 36.7%
35 | O=C(CSc1nnc(-c2ccc3c(c2)OCCO3)o1)N1CCCC1 | 21.1%
36 | Cc1c(C(=O)OC2CCC(C)CC2)[nH]c2c1C(=O)CCC2 (centres undefined) | -14.1%
37 | Cc1cc(C(c2nnnn2Cc2ccccc2)N2CCOCC2)c(C)n1-c1ccc2c(c1)OCO2 (centres undefined) | 35.8%
38 | O=c1[nH]c2ccc(N/C(=N/S(=O)(=O)c3ccccc3)c3ccccc3)cc2[nH]1 | -30.8%
39 | Cn1ncc(Cl)c(Oc2ccc(C(C)(C)C)cc2)c1=O | 9.17%

Source: PubChem BioAssay AID624331 (National Center for Advancing Translational Sciences (NCATS), 2012)
